In PubChem BioAssay (NCI):
Compounds without any hit were thinned out: in the full panel of roughly 83,000, 20% have a hit.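 Each cell line was grown in a 96-well plate and treated with one concentration of compound for 48 hours. Values below 10 were considered active.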 Active and inactive are the calls of the source.

How the values were obtained:
Assay in all cases: NCI-60 one-dose screen, 48 h (100 = growth as untreated, 0 = no growth, -100 = all killed)
Conditions in all cases: 10 µM unless noted
[1] = test system: RPMI-8226 leukemia
[2] = test system: OVCAR-4 ovarian
[3] = test system: SK-OV-3 ovarian
[4] = test system: IGROV1 ovarian
[5] = test system: OVCAR-3 ovarian
[6] = test system: HS 578T breast
[7] = test system: NCI/ADR-RES ovarian
[8] = test system: T-47D breast
[9] = test system: OVCAR-8 ovarian
[10] = test system: OVCAR-5 ovarian

Measured: growth

CC(C)COCC(CN(Cc1ccccc1)c1ccccc1)N1CCCC1 (configuration not stated)
inactive: [1] 46.4% | [2] 49.9% | [3] 74.9% | [4] 53.3% | [5] 72.4% | [6] 81.6% | [7] 65.2% | [8] 66.1%

CCOc1cc(C(C)(C)C)ccc1C1=N[C@H](c2ccc(Cl)cc2)[C@H](c2ccc(Cl)cc2)N1C(=O)N1CCN(CC#Cc2cccc3c2CN([C@@H]2CCC(=O)NC2=O)C3=O)CC1
active: [4] 8.46%
inactive: [9] 17.2% | [10] 76% | [2] 26.5% | [3] 62.4% | [5] 41.1% | [6] 16.9% | [7] 25.9% | [8] 13.3%

Cc1cc(O)c2c(c1)C[C@H]1[C@@H]3CC[C@H]4CC(=O)CC[C@]4(C)[C@H]3CC(=O)[C@]21C
inactive: [1] 56.6% | [10] 79.7% | [2] 109% | [3] 114% | [6] 33% | [7] 83.8% | [8] 67.9%

O=c1ccn(C2OC(CO)C(O)C2F)c(=O)[nH]1 (configuration not stated)
inactive: [1] 106% | [10] 94% | [2] 110% | [3] 114% | [5] 109% | [6] 140% | [7] 98.5% | [8] 90%

COc1ccc(OC)c(/C=C/c2nc(=S)n(-c3ccc(Cl)cc3)[nH]2)c1
inactive: [9] 88.6% | [10] 116% | [2] 91.6% | [3] 73.5% | [4] 40.1% | [5] 29.4% | [6] 98.7% | [8] 72.5%

O=C1OCCCCCCCCCC#Cc2ccccc21
inactive: [9] 105% | [10] 99% | [2] 91.3% | [3] 97.3% | [4] 72.1% | [5] 122% | [6] 108% | [7] 99.7% | [8] 80.1%

CCn1c2ccccc2c2ccc(C(C)=O)cc21
inactive: [9] 104% | [10] 89.9% | [2] 96.7% | [3] 111% | [4] 111% | [5] 112% | [6] 144% | [7] 101% | [8] 96.6%

Cc1c(NCc2nnc3n(Cc4ccccc4)c(=O)c4c5c(sc4n23)CCCC5)c(=O)n(-c2ccccc2)n1C
inactive: [1] 97.5% | [10] 107% | [2] 74.7% | [3] 120% | [4] 79.2% | [5] 87.3% | [6] 90.7% | [7] 85.6% | [8] 84%

CCCCC(C#N)C(N)=O (configuration not stated)
inactive: [1] 102% | [10] 106% | [2] 107% | [3] 98.1% | [4] 113% | [5] 108% | [6] 101% | [7] 105% | [8] 100%

COc1cc(/C=C2\COc3ccc(O)c(O)c3C2=O)cc(OC)c1
active: [10] -29.2% | [4] -61.3% | [5] -32.3% | [7] 0.0937% | [8] -12.1%
inactive: [9] 14.6% | [2] 31.1% | [3] 38.2% | [6] 21.8%

Cc1cc(C)c(OC(=O)CSc2nc3ccccc3c(=O)n2CCc2ccccc2)cc1C
inactive: [9] 95.3% | [10] 110% | [2] 101% | [3] 95.7% | [4] 89.4% | [5] 99% | [6] 94.5% | [7] 89.3% | [8] 90.5%

ClC1=C(Cl)C(Cl)=C(Cl)C1=Cc1ccc(Cl)cc1
inactive: [10] 71.9% | [2] 75.4% | [3] 95.5% | [8] 25.3%
active: [1] -43.2% | [6] -12.2% | [7] -47.5%

O=C1/C(=N/O)CCc2ccccc21
active: [5] -6.51%
inactive: [1] 72.9% | [10] 108% | [2] 85.7% | [3] 100% | [4] 69.5% | [6] 95% | [7] 102% | [8] 100%

CC1=C(C(=O)Nc2ccccc2)C(c2ccc3c(c2)OCCO3)NC(=O)N1 (configuration not stated)
inactive: [9] 102% | [10] 102% | [2] 106% | [3] 101% | [4] 104% | [5] 106% | [6] 101% | [7] 101% | [8] 101%

CCCCCCCC/C=C/CCCCCCCC1=NC(C)(C)CN1CCO
inactive: [9] 45% | [10] 87.3% | [2] 52.3% | [3] 78.6% | [5] 32.8% | [6] 35.1% | [7] 77.3%
active: [4] -40.5% | [8] 0.508%

CN1C(=O)/C(=C/c2nc(-c3cccc(F)c3)n3ccccc23)c2ccccc21
inactive: [9] 34.9% | [10] 100% | [2] 41.9% | [3] 66.6% | [5] 60.6% | [6] 33% | [7] 66.4% | [8] 50.1%
active: [4] 7.47%

CCOC(=O)C(Cc1ccccc1)(C(=O)OCC)C(Br)C(=O)c1ccccc1 (configuration not stated)
inactive: [9] 81.4% | [10] 98.1% | [2] 39.8% | [3] 92.2% | [4] 75.1% | [5] 61.3% | [6] 83.1% | [7] 85.1%

Cc1cc(NCCCNc2ccnc3cc(Cl)ccc23)nc(N2CCN(C)CC2)n1
inactive: [1] 38.5% | [10] 86.6% | [2] 59.5% | [3] 106% | [4] 83.1% | [5] 80% | [6] 91.9% | [7] 107% | [8] 81.4%

COc1ccc2nc(-c3ccc(-n4cncc4-c4ccc(OC)c(N)c4)cc3)sc2c1
inactive: [1] 88.2% | [10] 108% | [2] 87% | [3] 117% | [4] 113% | [6] 101% | [7] 115% | [8] 102%

CCCCCCCCCCCCCCCCCc1nccn1CCO
inactive: [1] 82.3% | [10] 71.4% | [3] 94.6% | [4] 68.5% | [5] 86.2% | [6] 83.4% | [7] 59.9% | [8] 47.1%

O=C(/C=C/c1cc2ccccc2[nH]c1=O)c1ccc(Cl)cc1
active: [5] -10.1% | [7] -6.67%
inactive: [9] 23.1% | [10] 55.9% | [2] 43.8% | [3] 58% | [4] 26.4% | [6] 54% | [8] 34%

Nc1ccccc1-c1ccc([N+](=O)[O-])cc1
inactive: [9] 75.3% | [10] 75% | [2] 63.2% | [3] 90.6% | [4] 56.2% | [5] 71.7% | [7] 52.2% | [8] 38.6%

Cc1cccc(Cl)c1NC(=O)c1ccc2nc(NC(=O)NC3CC(C)(C)NC(C)(C)C3)sc2c1
inactive: [1] 87.1% | [10] 78% | [2] 95.3% | [3] 76.3% | [4] 65.2% | [6] 30.8% | [7] 118% | [8] 54%

CCCCCCCC/C=C/CCCCCCCC1=NC(C)(C)CN1CC(C)O (configuration not stated)
active: [4] -15.1% | [6] 3.01%
inactive: [9] 38.8% | [10] 83.8% | [2] 61.7% | [3] 88.5% | [5] 31% | [7] 73.4% | [8] 28.6%

COc1cccc(/C=C2\COc3ccc(O)c(O)c3C2=O)c1OC
active: [10] 2.35% | [4] -39.9% | [5] -18.1% | [8] 4.89%
inactive: [9] 18.3% | [2] 35.3% | [3] 54.8% | [6] 17.3% | [7] 16.9%

CCCc1cccc(CCC)c1O
inactive: [1] 111% | [10] 117% | [3] 110% | [4] 125% | [5] 117% | [6] 107% | [7] 103% | [8] 104%

OC(c1cc(C(F)(F)F)nc2c(C(F)(F)F)cccc12)C1CCCCN1 (configuration not stated)
inactive: [1] 80% | [2] 56.7% | [3] 78.7% | [4] 44.7% | [5] 73.7% | [6] 62.4% | [7] 50.5% | [8] 75.2%

Clc1ccc(-n2cnc3c(Cl)ncnc32)cc1Cl
inactive: [9] 88% | [10] 82.5% | [2] 103% | [3] 99.8% | [4] 54.6% | [5] 98.9% | [7] 107% | [8] 82.2%
